# An excerpt weighted towards active compounds, which were near 4% of everything screened.
# UGM FP inh: inhibitors of M. tuberculosis UDP-galactopyranose mutase; P9WIQ1; purified UGM, fluorescence polarization probe displacement; inhibition, % at 10 µM; 320,000 compounds, 0.06% hits; AID 504406; in the data active = inhibition above about 10%, passing the limit was not always enough
# Target sequence (P9WIQ1 whole entry, looked up): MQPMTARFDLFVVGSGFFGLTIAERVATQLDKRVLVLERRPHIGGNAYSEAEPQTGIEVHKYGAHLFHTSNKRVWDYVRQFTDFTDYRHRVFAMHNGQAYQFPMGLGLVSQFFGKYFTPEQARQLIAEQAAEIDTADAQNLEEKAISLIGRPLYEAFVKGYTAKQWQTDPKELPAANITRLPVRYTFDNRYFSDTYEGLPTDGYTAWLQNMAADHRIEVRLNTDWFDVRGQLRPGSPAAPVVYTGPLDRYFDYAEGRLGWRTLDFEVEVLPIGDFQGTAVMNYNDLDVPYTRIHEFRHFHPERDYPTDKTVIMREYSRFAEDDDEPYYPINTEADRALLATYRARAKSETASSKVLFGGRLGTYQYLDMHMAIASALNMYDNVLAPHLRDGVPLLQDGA
# RecA splice inh: inhibitors of M. tuberculosis RecA intein splicing; P9WHJ3; AID 2221; cell-free RecA intein splicing, fluorescence; inhibition, % (no concentration beside the values); 290,000 compounds, 0.75% hits; in the data active = inhibition above about 30%
# GDH-TPI counter-1: counter-screen for M. tuberculosis FBA inhibitors: GDH-TPI coupled enzymes; GDH-TPI coupled enzyme counterscreen, NADH absorbance; inhibition, % at 4.8 µM; 360,000 compounds, 1.2% hits; AID 588335; in the data active = inhibition above about 30%
# FBA Mtb inh: inhibits M. tuberculosis FBA enzyme; P9WQA3; 360,000 compounds, 2.3% hits; AID 588726; inhibition, % at 1 µM; purified M. tuberculosis FBA, fluorescence read-out
# Mtb bLac sens: beta-lactam sensitization of Mtb H37Rv | 330,000 compounds, 0.27% hits | M. tuberculosis H37Rv growth with meropenem, percent inhibition | inhibition, % at 25 µM | AID 434955; call rule not given here;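 note: growth measured after seven days incubation then overnight dye step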
# Rv3671c inh: inhibits the M. tuberculosis serine protease Rv3671c. inhibition, % at 5.96 µM. 320,000 compounds, 0.048% hits. AID 2606; in the data active = inhibition above about 38%;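 note: extracellular domain of Rv3671c used as enzyme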
# Mtb FBA inh conf: confirmation of M. tuberculosis fructose-bisphosphate aldolase inhibitors; shares compounds with FBA Mtb inh; purified M. tuberculosis FBA, fluorescence read-out; inhibition, % at 1 µM; 5,600 compounds, 78% hits
# GDH-TPI counter-2: counter-screen for M. tuberculosis FBA inhibitors: GDH-TPI coupled enzyme inhibition; 5,600 compounds, 81% hits; GDH-TPI coupled enzyme counterscreen, fluorescence; shares compounds with FBA Mtb inh; AID 652141; inhibition, % at 1 µM; in the data active = inhibition above about 10%
# GDH-TPI DR: inhibits GDH-TPI coupling enzymes in dose response; shares compounds with FBA Mtb inh; GDH-TPI coupled enzyme assay, fluorescence, artifact counterscreen; IC50, µM; 170 compounds, 79% hits; AID 652145; call rule not given here
# A number is an active result; - = inactive; . = no result given; + = active, no number. Cut-off read from the data, not from the text of the source, unless noted: active = inhibition above about 27%; inactive = the rest.
SMILES,UGM FP inh,RecA splice inh,GDH-TPI counter-1,FBA Mtb inh,Mtb bLac sens,Rv3671c inh,Mtb FBA inh conf,GDH-TPI counter-2,others
CC(C)C(=O)NCCn1ccc2ccccc21,-,-,-,30,-,-,102,88,
CC(=O)N(c1ccccc1)c1nc(C)cc(C)c1C#N,-,-,-,-,-,-,.,.,
CCOC(=O)CNC(=O)Cn1cnc2c(nnn2-c2ccc(OC)cc2)c1=O,-,-,-,-,-,-,.,.,
Cc1cc(/C=C(\C#N)C(=O)NCc2ccccc2)cc(C)c1O,-,-,-,-,-,-,.,.,
Cc1ccc2c(c1)C(c1ccccc1)CC(=O)O2 (configuration not stated),-,-,-,-,-,-,.,.,
CCOc1ccc(-c2cc3cc(OC)c(OC)cc3c(C)n2)cc1,-,-,-,28,-,-,60,43,
Cc1ccc(/C=N/n2c(-c3ccccc3)n[nH]c2=S)cc1,-,-,-,-,-,-,.,.,
Cc1oc2c(C)c3oc(=O)c4c(c3cc2c1C)CCCC4,-,-,-,-,-,-,.,.,
Cc1noc(C)c1C(=O)N1CCC1(C)C(=O)NS(=O)(=O)c1ccccc1C(F)(F)F (configuration not stated),.,.,-,-,.,.,.,.,
COc1ccc(C2SCC(=O)N2c2c(C)n(C)n(-c3ccccc3)c2=O)cc1OC (configuration not stated),-,-,-,47,-,-,58,45,
S=c1[nH]cc(-c2ccccc2)[nH]1,-,-,-,53,-,-,60,60,
CN(C)c1ccc(C(=O)N/N=C/c2ccccn2)cc1,-,-,35,-,-,-,.,.,
Cc1cccc2[nH]c3c(N4CCN(C(=O)c5ccco5)CC4)ncnc3c12,-,-,-,44,-,-,58,42,
Cc1c(NC(=O)c2ccc(C(=O)Nc3c(C)n(C)n(-c4ccccc4)c3=O)cc2)c(=O)n(-c2ccccc2)n1C,-,-,-,-,-,-,.,.,
Cc1oc2c(O)c(O)ccc2c(=O)c1-c1ccccc1,-,-,-,-,-,-,.,.,
O=C(C[C@H]1C/C=C\CCCCC(=O)OC[C@H]2CCCN2C1=O)N[C@H](CO)Cc1ccccc1,-,.,-,-,-,-,.,.,
Cc1nc(Nc2ccncc2)c2oc3ccccc3c2n1,-,-,32.8,35.5,-,-,160.8,135.6,
CCCn1nc2cc(C(=O)NCCCCc3ccccc3)ccc2c1OCC,-,-,-,53,.,-,132,104,
Cc1cc(CNC[C@H]2O[C@@H](n3cnc(C(N)=O)n3)[C@H](O)[C@@H]2O)c(C)n1-c1cccnc1,.,.,-,-,.,.,.,.,
Cc1c(Br)c(=O)oc2cc(OCC(=O)N3C[C@H]4C[C@@H](C3)c3cccc(=O)n3C4)ccc12,-,.,-,40,-,-,54,65,
O=C(c1ccoc1)N1CCN(c2cc(-c3ccccc3)nc3cc(-c4ccccc4)nn23)CC1,.,.,-,39,.,.,64,60,
c1ccc2sc(Nc3nc4cc5c(cc4s3)OCO5)nc2c1,-,-,-,29.3,-,-,-,-,
Cc1csc2nc3ccccc3c(=O)n12,-,-,-,39.4,-,-,66.7,37.9,
Cc1ccccc1Nc1nc(N)c2ccccc2n1,-,-,-,-,-,-,.,.,
Cc1cc(C)c2cc(C#N)c(N3CCCN(C(=S)NCCCN(C)C)CC3)nc2c1,-,-,-,-,-,-,.,.,
SMILES,UGM FP inh,RecA splice inh,GDH-TPI counter-1,FBA Mtb inh,Mtb bLac sens,Rv3671c inh,Mtb FBA inh conf,GDH-TPI counter-2,others
Cc1cc(=O)oc2cc(OCCc3ccccc3)ccc12,-,-,-,68,-,-,-,-,GDH-TPI DR=2.5
COc1ccc(CCNC(=O)C2CCN(C(=O)c3ccccc3C)CC2)cc1,-,-,-,49,-,-,-,-,
CNc1cncc(-c2ccccc2CO)n1,.,.,-,73,.,.,+,+,
CC(=O)C1=C(C)OC(N)=C(C#N)C1c1cccnc1 (configuration not stated),-,-,-,-,-,-,.,.,
COc1ccc(CC(=O)Oc2ccc(F)c(F)c2)cc1S(=O)(=O)N1CCOCC1,-,-,-,-,-,-,.,.,
Cc1ccc(N(CC(=O)NCc2ccco2)C(=O)CCC(=O)Nc2nccs2)cc1C,-,-,-,-,-,-,.,.,
OC(CNCCc1ccc(C(F)(F)F)cc1)COC(c1ccccc1)c1ccccc1 (configuration not stated),-,-,-,-,-,-,.,.,
COc1ccc2c(C)c(CC(=O)N3C[C@H]4C[C@@H](C3)c3cccc(=O)n3C4)c(=O)oc2c1OC,-,-,-,29.9,-,-,-,-,
CN1Cc2c(N3CCOCC3)nc3sc(C(=O)c4ccccc4)c(N)c3c2CC1(C)C,-,-,-,-,-,-,.,.,
COc1ccc(-c2cn3cc(Cl)ccc3n2)cc1OC,-,-,-,57,-,-,72,47,
NNC(=O)c1sc(-c2ccccc2)cc1N,-,-,-,41,-,-,-,-,
CN1CCN(NC(=O)Nc2cccc(F)c2)CC1,-,-,-,-,-,-,.,.,
O=C1CN(C(=O)COC(=O)CNS(=O)(=O)/C=C/c2ccccc2)c2ccccc2N1,-,-,-,-,-,-,.,.,
Cc1cccc(C=Nc2ccc3c4c(cccc24)CC3)c1O,-,-,-,37,-,-,54,55,
Cc1ccc2c(c1)c1c(c(=O)n(-c3ccccc3)c(=O)n1CC(=O)NCC1CCCO1)n2C (configuration not stated),-,-,-,56,-,-,76,52,
O=C(N/N=C/c1ccccc1F)c1cc2c(ccc3ccccc32)o1,-,-,-,30,-,-,54,36,
Cc1c(Cc2ccccc2)c(=O)oc2cc(OCC(=O)c3ccccc3)ccc12,-,-,-,-,-,-,.,.,
COc1ccc2cc3cc(C(=O)Nc4ccc5c(c4)OCO5)oc3nc2c1,-,-,-,-,-,-,.,.,
COC(=O)c1cc(C(=O)c2cc(Cl)ccc2O)coc1=N,-,-,-,-,-,-,.,.,
Cc1ccc(Cn2c(=N)c(C(=O)NC3CCCCC3)cc3c(=O)n4ccccc4nc32)cc1,-,-,-,-,-,-,.,.,
O=Cc1ccc(-c2nc3ccccc3s2)o1,-,-,-,32.5,-,-,30.6,30.5,
O=c1[nH]c(NCCO)c(N=Cc2ccccc2)c(=O)[nH]1,-,-,-,85,-,-,108,94,
CCOc1nc(-c2ccc(OC)cc2)ccc1-c1noc(C)n1,-,-,-,76,-,-,92,78,
NC(=S)c1cc2cc(Br)ccc2oc1=O,-,-,-,-,-,-,.,.,
FC(F)C(F)(F)Oc1cccc(Nc2nccn3c(-c4cccc5cccnc45)cnc23)c1,.,.,-,-,.,.,.,.,
